Screening data (PubChem BioAssay)
RMI FANCM FP – disruptors of RMI1/RMI2 association with MM2 peptide – biochemical, fluorescence polarization, human, primary screen. AID 1159607, 2016. FP signal (polarization) at 33 µM. 70,000 tested, 0.58% active. RMI core complex with F-MM2 peptide; stronger effect = lower value. RMI core complex (RMI1/RMI2) binding to FANCM MM2 peptide, human; in the data active = FP signal below about 40
* = called active by the depositor; ! = repeats disagree. Only a selection was taken, and hits are over-represented in it overall.

SMILES	RMI FANCM FP
COc1ccc(NC(=O)Cc2cccc(C)c2)cc1N1CCCCC1=O	54
O=C(c1ccco1)N1CCN(S(=O)(=O)CCN2C(=O)CCCC2=O)CC1	61
Cc1cc(O)c2c(c1)Cc1cccc(O)c1C2=O	-15*
C=CCn1c(SCC(=O)N2CCOCC2)nc2scc(-c3ccc(C)c(C)c3)c2c1=O	71
COc1cccc(C(=O)Nc2ccc3c(c2)N(CCC(C)C)C(=O)C(C)(C)CO3)c1	69
CCC(C(=O)Nc1cc(-c2cccs2)nn1-c1nc(C)c(C)c(=O)[nH]1)c1ccccc1 (configuration not stated)	61
CCOc1ccc2nc(N3CCN(C(=O)c4ccccc4S(=O)(=O)CC)CC3)sc2c1	57
CCN1C(=O)C2CC(C)=C(C)CC2C1=O (configuration not stated)	29*
Cc1ccc(NC(=O)COc2coc(CN3CCCc4ccccc43)cc2=O)cc1Cl	80
COc1ccc(NS(=O)(=O)c2cccc(OC)c2)cc1	50
O=C(Cc1ccccc1)NCCOc1ccc2nnc(-c3ccccc3)n2n1	69
CC(C)N1CCc2c(sc(NC(=O)c3ccc(S(=O)(=O)N4CCCCCC4)cc3)c2-c2nc3ccccc3s2)C1	3
Cn1c(=O)c2c(O)c(C=Nc3cccc([N+](=O)[O-])c3)c(=O)n(C)c2n(C)c1=O	28*
CO/N=C(/C(=O)N[C@@H]1C(=O)N2C(C(=O)O)=C(C[N+]3(C)CCCC3)CS[C@H]12)c1csc(N)n1	50
CC1(C)CC(=O)c2c(nc3sc(C(=O)NCC4CCCO4)c(N)c3c2-c2ccccc2)C1 (configuration not stated)	53
O=c1nc(SCc2ccccn2)c2c([nH]1)CCCC2	52
CSc1c2c(c(C#N)c3nc4ccccc4n13)CCCC2	73
COc1ccc(C(=O)CSc2cc(C)c(C#N)c3nc4ccccc4n23)cc1OC	30*
CCN1CCC[C@H]1CNC(=O)c1cc(S(N)(=O)=O)ccc1OC	22*!
CCOc1ccc2c(c1)=CC(=Cc1sc(=S)n(CC3CCCO3)c1O)C(=O)N=2 (configuration not stated)	23*
COc1cccc2c1OC(c1ccccn1)N1N=C(c3cc(Cl)ccc3O)CC21 (configuration not stated)	71
COC(=O)c1ccc(CSc2nc(=O)n3ccc(C)cc3n2)o1	48
CC(=O)Nc1ccc(SCCCC(=O)N2CCC(Cc3ccccc3)CC2)nn1	65
COc1cc(C(=O)NCCCN2CCOC(c3ccccc3)C2)cc(OC)c1OC (configuration not stated)	74
CC1CCc2oc3c(cc(NS(=O)(=O)c4cccs4)c4ccccc43)c2C1 (configuration not stated)	64
N#CCCSc1ccccc1NC(=O)/C=C\c1cccc([N+](=O)[O-])c1	57
Clc1ccc(-c2csc3ncnc(SCc4ccc5c(c4)OCO5)c23)cc1	77
Fc1ccc2nc(Nc3nnc(-c4cccs4)o3)sc2c1	84
CCOC(=O)Cc1csc(NC(=O)c2ccc(N3C(=O)CCC3=O)cc2)n1	56
